Test results taken from PubChem BioAssay AID686979 (National Center for Advancing Translational Sciences (NCATS), 2013).
In all, about 420,000 compounds went through this assay and about 50,000 (12%) were called active. Inconclusive results (about 26%) are left out. This is one part of a sample in which actives are shown more often than they occur. Values without a mark were called inactive. The call rests on the fitted dose curve; in most records, active means well fitted inhibition curve with a large enough effect; inconclusive means small, poorly fitted or top-dose-only effect; inactive means flat fitted curve, though single readings scatter.

Experiment: qHTS for Inhibitors of human tyrosyl-DNA phosphodiesterase 1 (TDP1): qHTS in cells in presence of CPT; further: nearly all actives have a fitted effect of over 55% in size
Conditions: chicken DT40 Tdp1-/-;hTDP1 cells + 20 nM CPT, ATP luminescence, 48 h; series mostly up to 46.2 µM; activity change, negative = growth inhibition: at the top concentration
In short: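 Chicken DT40 Tdp1-/- cells complemented with human TDP1, 400 cells/well, exposed to compounds plus 20 nM camptothecin for at least 48 h at 37 C; viability read as ATP content by CellTiter-Glo luminescence.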
On the % scale 0 is the no-effect control and ±100 the full control effect; potency means the concentration at half of the fitted maximal effect.

SMILES | activity change, negative = growth inhibition | Potency
O=C(C[C@@H]1C/C=C\CCC(=O)OC[C@@H]2CCCN2C1=O)NCCO |  | inactive
OCC(O)C1OCOC(C(O)CO)C1O (stereo not given) | 0.303% | 
CCOc1ccc(CCNC(=O)COC(=O)c2ccc(F)c(S(=O)(=O)N3CCOCC3)c2)cc1OCC | 7.66% | 
Cc1ccc(-n2c(SCC(=O)NCCC3=CCCCC3)nc3n[nH]c(C)c3c2=N)cc1Cl |  | 11.6 µM (active)
Nc1nc(SCC(=O)Nc2ccc(Cl)c([N+](=O)[O-])c2)n[nH]1 | -16.2% | 
CCCN(CC(=O)Nc1ccccc1C)C(=O)c1ccc(OCC(=O)N2CCOCC2)c(OCC)c1 | -11.1% | 
O=C(Nc1cccc(-n2cnnn2)c1)c1cccnc1 | 0.855% | 
CCN(CC)CCn1c(/N=C/c2cc(Br)ccc2O)nc2ccccc21 | -26.1% | 
CCOC(=O)N1CCN(c2cc(C)c([N+](=O)[O-])cc2F)CC1 |  | 20.6 µM (active)
O=c1c(-c2ccccc2Cl)c[nH]n1-c1ccccc1 | -13.2% | 
CC(C)(C)n1cnnc1Sc1ccc([N+](=O)[O-])cn1 | 20.6% | 
Cc1ccc(-c2c[n+](CC(=O)Nc3ccccc3)c3n2CCC3)cc1 |  | 11.6 µM (active)
O=C(CN1CCC(O)(c2ccccc2)CC1)Nc1ccc2c(c1)OCCO2 | -0.373% | 
COCCCN1C(=O)c2ccc(C(=O)OCC(=O)NCc3ccccc3OC)cc2C1=O | 1.23% | 
COc1cccc(NC(=O)COc2cc(C)cc3oc(=O)cc(C)c23)c1 | -0.0121% | 
Cc1nn(-c2ccccc2)c(Cl)c1/C=N/NC(=O)c1nn(C)cc1[N+](=O)[O-] | -5.46% | 
CCOc1ccc(Nc2nc(Cl)nc(N3CCN(c4ccc(OC)cc4)CC3)n2)cc1 |  | 18.4 µM (active)
CN(C)C(=O)c1cccn(Cc2cccc(C(F)(F)F)c2)c1=O | -13.1% | 
COCc1cc(C(C)=O)ccc1OC | -3.55% | 
Brc1ccc(-c2n(-c3ccccn3)c3ccccc3[n+]2-c2ccccn2)cc1 |  | 18.4 µM (active)
CC(OC(=O)CNC(=O)c1cccc(F)c1)C(=O)NC1CCCCC1C (stereo not given) | -0.171% | 
COc1ccccc1-c1ccnc(-n2ncc(C(=O)NCCc3ccncc3)c2C)n1 | 39.7% [at 9.04 µM] | 
O=c1c(-c2cccs2)nc2cnc(Oc3ccccc3)nc2n1-c1ccccc1 | 22.1% | 
COc1ccc(-c2cc(NC=O)c3ncc(-c4ccccc4)n3c2)cc1OC |  | 6.51 µM (active)
CC1CCCCN1C(=O)CCS(=O)(=O)Cc1ccccc1 (stereo not given) | -3.67% | 
COc1ccccc1C1=CC(=O)CCC1 | -2.66% | 
O=C(COC(=O)C12CC3CC(CC(O)(C3)C1)C2)NC12CC3CC(CC(C3)C1)C2 | -0.57% | 
Cc1ccc(NC(=O)C(CC(=O)O)C2CCCO2)c(C)c1 (stereo not given) | -2.25% | 

SMILES | activity change, negative = growth inhibition | Potency
CCN(C(=O)C1CCCN(c2nc(-c3ccc(OC)cc3)no2)C1)c1ccc(OC)cc1 (stereo not given) |  | 16.4 µM (active)
CN(C)CCN=c1cc(-c2ccccc2)oc2ccc(Cl)cc12 | 1.27% | 
C=CCN1CN(S(=O)(=O)c2ccc(OC)cc2)c2nc3ccccc3nc21 | -28.3% | 
COC(=O)c1ccc(NC(=O)c2cccc3c2C(=O)N(C2CCCCC2)C3)cc1 | -1.27% | 
CCOc1ccc(N(CC(=O)NCC2CCCO2)S(=O)(=O)c2ccc(C)cc2)cc1 (stereo not given) | -25.1% | 
Cc1ccsc1C(=O)NNC(=O)COc1ccc(Br)cc1 | -25.4% | 
COc1cc(OC)c(NC(=O)c2nc(-c3ccncc3)no2)cc1Cl | -17.3% | 
COc1cc(OC)c(S(=O)(=O)Nc2ccccc2C(=O)O)cc1S(=O)(=O)Nc1ccccc1C(=O)O | 9.05% | 
CC(Oc1cccc(NC(=O)c2cccs2)c1)C(=O)c1ccccc1 (stereo not given) | -1.98% | 
COc1ccc(N(Cc2ccccc2)S(=O)(=O)c2cccc(C(=O)O)c2)cc1 | -6.42% | 
Cc1cc(SCc2c(F)cccc2Cl)nc(=O)[nH]1 | 0.592% | 
O=C(NNS(=O)(=O)c1ccc(F)cc1)c1cnccn1 | 13.9% | 
CCOC(=O)c1sc(N)c(C#N)c1COC(=O)C1=COCCO1 | 0.608% | 
CCn1cc(/C=C2/SC(=S)NC2=O)c(C)n1 | -18% | 
CCOC(=O)c1ccc(NC(=O)CSc2nc3c([nH]c4ccccc43)c(=O)n2C)cc1 |  | 8.2 µM (active)
COc1cccc(NC(=O)C/C(C)=N/NC(=O)C2CCCCC2)c1 | -21.1% | 
CC(Cc1ccccc1)C(=O)N(C)Cc1ccccc1 (stereo not given) | -28.3% | 
O=C1c2ccccc2C(=O)c2c1cccc2N1CCN(C/C=C/c2ccccc2)CC1 | -28.2% | 
COc1ccc(-c2csc(N3CCN(Cc4ccc5c(c4)OCO5)CC3)n2)cc1 | -5.07% | 
COc1ccc(OC)c(-c2csc(NC(=O)COC(=O)C3CC3)n2)c1 | 4.83% | 
Cc1csc(SCC(=O)Nc2ccc(C)c(S(=O)(=O)N(C)C)c2)n1 | -44.9% | 
O=C(NC1CC1)C(Cc1ccccc1)NS(=O)(=O)c1ccccc1F (stereo not given) |  | 16.4 µM (active)
O=C(O)/C=C/C(=O)Nc1ccc(F)cc1F | 13.5% | 
CCOC(=O)c1c(NC(=O)CN2C(=O)NC3(CCC(C)CC3)C2=O)sc(C)c1CC (stereo not given) | -5.5% | 
CCOc1ccc(N(C)Cc2cc(=O)oc3ccc(OC)cc23)cc1 | -25.6% | 
O=C(COc1cccnc1[N+](=O)[O-])Nc1ccc(Cl)cc1F | 31.6% | 
O=C(/C=C/c1ccccc1[N+](=O)[O-])OCC(=O)N1CCCC1 | -21.3% | 
